# Results taken from PubChem BioAssay (NCATS).
# Results filed as inconclusive are left out. Entries that show only a call come without a potency. Active and inactive are the calls of the source. Calls come from the whole dose curve; as a rule, active = well fitted curve in the direction sought with a large enough effect; inconclusive = small, poorly fitted or top-dose-only effect, or another doubt; inactive = no such curve, though single readings can be large; an effect the other way counts as inactive or inconclusive.
# Tested on: not listed separately
# Assay: Primary fluorescence-based thiol-reactive (MSTI) qHTS assay for identification of artifact compounds. (AID 1845221); note: nearly all actives have a fitted effect of over 65% in size; note: potency is the fitted concentration of half-maximal effect
# Conditions: MSTI thiol-reactivity probe, 1 h; series mostly up to 53.8 µM
# How it was run: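 In PBS pH 7.4 with 2% DMSO, each compound met 4 uM MSTI for one hour at ambient temperature, shielded from light, before fluorescence detection.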
row,Compound,Potency
1,O=C(NCC(=O)N1CCCC1)Nc1ccc2cnccc2c1,inactive
2,CC(C)NC(=O)COc1cccc(-c2nc(Nc3ccc4[nH]ncc4c3)c3ccccc3n2)c1,inactive
3,Cc1c(Cl)cccc1S(=O)(=O)Nc1nc(NCCc2ccccc2)nc2c1CN(Cc1ccccc1)CC2,inactive
4,Cn1ncc(Cl)c1-c1cc(C(=O)N[C@H](CN)Cc2ccc(F)c(F)c2)oc1Cl,inactive
5,C/C=C/C=C/c1cc2c(C=O)c(O)c(CC=C(C)C)cc2o1,21200 nM (active)
6,Cc1cc2c(F)c(Oc3ncnn4cc(OCC(C)OC(=O)C(C)N)c(C)c34)ccc2[nH]1 (stereo unspecified),inactive
7,COc1cc2c(cc1OC)CN(C(=O)/C=C/c1c(-c3ccccc3)n(C)c3ncccc13)CC2,inactive
8,COc1cc(F)c(F)c(Nc2ccc(I)cc2F)c1NS(=O)(=O)C1(CC(O)CO)CC1 (stereo unspecified),inactive
9,Cn1ncnc1[C@@H]1c2n[nH]c(=O)c3cc(F)cc(c23)N[C@H]1c1ccc(F)cc1,inactive
10,N#Cc1ccc(Nc2nc(-c3ccc(O)cc3O)cs2)cc1C(F)(F)F,2990 nM (active)
11,CN(C)C(=O)Nc1cc(-c2ccccc2)ccc1N(C)C,2380 nM (active)
12,Cn1ncnc1[C@H]1c2n[nH]c(=O)c3cc(F)cc(c23)N[C@@H]1c1ccc(F)cc1,inactive
13,O=C(Nc1ncc([N+](=O)[O-])s1)c1ccccc1O,2380 nM (active)
14,Cc1ccc(CNc2ncnc3ccc(-c4ccc(CO)o4)cc23)o1,inactive
15,CCC(CC)C(c1ccc(Nc2nc3ccccc3s2)cc1)n1cncn1 (stereo unspecified),inactive
16,C=C1/C(=C/C=C2\CCC[C@]3(C)[C@@H]([C@H](C)/C=C/[C@H](O)C4CC4)CC[C@@H]23)C[C@@H](O)C[C@@H]1O,inactive
17,COc1ccc2cc3c(NC(=O)c4ccco4)nn(C)c3nc2c1,inactive
18,O=C([C@@H](Cc1cccc(C(F)(F)F)c1)NS(=O)(=O)c1cc(F)c2c(c1)CCNC2)N1CCCC1,inactive
19,CN(C)C(CCOc1cccc2ccccc12)c1ccccc1 (stereo unspecified),inactive
20,C#CC(=O)N(c1ccc(OC)cc1OC)C(C(=O)NCC(=O)OCC)c1cccs1 (stereo unspecified),inactive
21,COc1ccc(C#Cc2ccc(C(=O)N3CCC[C@@H](O)C3)c(F)c2)cc1,inactive
22,COCC(c1ccc(C(F)(F)F)cc1)N1CCN(C2(C)CCN(C(=O)c3c(C)ncnc3C)CC2)CC1C (stereo unspecified),inactive
23,O=C(O)c1cc(N(Cc2ccc(C3CCCCC3)cc2)C(=O)c2ccc(Oc3ccccc3)cc2)ccc1O,inactive
24,Cn1sc(=O)n(Cc2ccccc2)c1=O,inactive

# Tested on: Nanoluciferase (engineered Oplophorus gracilirostris luciferase)
# Assay: Primary Nanoluciferase (NLuc) qHTS assay for identification of artifact compounds. (AID 1845222)
# Conditions: NLuc-conditioned medium, Nano-Glo luminescence, 5 min; series mostly up to 54.1 µM
# How it was run: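 Diluted conditioned medium from NLuc-expressing S16 cells treated with compounds for 15 min at room temperature, then Nano-Glo substrate added; luminescence read after 5 min. Percent inhibition versus no-enzyme and DMSO controls fitted to 4-parameter Hill equation.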
row,Compound,Potency
1,CCCn1cc2c(nc(NC(=O)Nc3ccc(OC)cc3)n3nc(-c4ccco4)nc23)n1,inactive
2,O=C(NCC(=O)N1CCCC1)Nc1ccc2cnccc2c1,inactive
3,CC(C)NC(=O)COc1cccc(-c2nc(Nc3ccc4[nH]ncc4c3)c3ccccc3n2)c1,inactive
4,Cc1c(Cl)cccc1S(=O)(=O)Nc1nc(NCCc2ccccc2)nc2c1CN(Cc1ccccc1)CC2,inactive
5,Cn1ncc(Cl)c1-c1cc(C(=O)N[C@H](CN)Cc2ccc(F)c(F)c2)oc1Cl,inactive
6,C/C=C/C=C/c1cc2c(C=O)c(O)c(CC=C(C)C)cc2o1,inactive
7,Cc1cc2c(F)c(Oc3ncnn4cc(OCC(C)OC(=O)C(C)N)c(C)c34)ccc2[nH]1 (stereo unspecified),inactive
8,CC[C@H](C)/C=C(C)/C=C/C1=CC2=CC(=O)[C@]3(C)OC(=O)[C@@H](C(C)=O)[C@@H]3C2=CO1,inactive
9,COc1cc2c(cc1OC)CN(C(=O)/C=C/c1c(-c3ccccc3)n(C)c3ncccc13)CC2,inactive
10,COc1cc(F)c(F)c(Nc2ccc(I)cc2F)c1NS(=O)(=O)C1(CC(O)CO)CC1 (stereo unspecified),inactive
11,Cn1ncnc1[C@@H]1c2n[nH]c(=O)c3cc(F)cc(c23)N[C@H]1c1ccc(F)cc1,inactive
12,N#Cc1ccc(Nc2nc(-c3ccc(O)cc3O)cs2)cc1C(F)(F)F,inactive
13,COc1ccc(-c2c(C)nn3c(NCCN4CCOCC4)cc(C)nc23)cc1OC,inactive
14,CN(C)C(=O)Nc1cc(-c2ccccc2)ccc1N(C)C,inactive
15,Cn1ncnc1[C@H]1c2n[nH]c(=O)c3cc(F)cc(c23)N[C@@H]1c1ccc(F)cc1,inactive
16,COc1ccc2nc3n[nH]c(C)c3c(NCCOCCO)c2c1,inactive
17,CC/C(C)=C/C(=O)OC1C(OC2(C)CCC3C(C4C(C)CCC42)C3(C)C)OC(C)C(O)C1O (stereo unspecified),inactive
18,S=C(c1ccc(-c2ccc(Cl)c(Cl)c2)o1)N1CCCCC1,inactive
19,Cc1ccc(CNc2ncnc3ccc(-c4ccc(CO)o4)cc23)o1,inactive
20,CCC(CC)C(c1ccc(Nc2nc3ccccc3s2)cc1)n1cncn1 (stereo unspecified),inactive
21,C=C1/C(=C/C=C2\CCC[C@]3(C)[C@@H]([C@H](C)/C=C/[C@H](O)C4CC4)CC[C@@H]23)C[C@@H](O)C[C@@H]1O,inactive
22,O=C([C@@H](Cc1cccc(C(F)(F)F)c1)NS(=O)(=O)c1cc(F)c2c(c1)CCNC2)N1CCCC1,inactive
23,CN(C)C(CCOc1cccc2ccccc12)c1ccccc1 (stereo unspecified),inactive
24,C#CC(=O)N(c1ccc(OC)cc1OC)C(C(=O)NCC(=O)OCC)c1cccs1 (stereo unspecified),inactive
25,COc1ccc(C#Cc2ccc(C(=O)N3CCC[C@@H](O)C3)c(F)c2)cc1,inactive
26,COCC(c1ccc(C(F)(F)F)cc1)N1CCN(C2(C)CCN(C(=O)c3c(C)ncnc3C)CC2)CC1C (stereo unspecified),inactive
27,O=C(O)c1cc(N(Cc2ccc(C3CCCCC3)cc2)C(=O)c2ccc(Oc3ccccc3)cc2)ccc1O,inactive
